High-throughput results as filed in PubChem BioAssay.
Shown are actives, neighbours in structure and some others; about 3.5% of the full set was active somewhere.
GPR151 ag = activators of human GPR151, primary screen, cell-based, PathHunter beta-arrestin, luminescence; hit rate 1% among 650,000; G-protein coupled receptor 151 (Homo sapiens), Q8TDV0; PathHunter beta-arrestin GPR151 cells; activation, % at 11.2 µM; in the data active means activation above about 4.9%;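 further: 0% = median of compound wells and 100% = cells with positive control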
FBW7 act = FBW7 E3 ligase activators, primary screen, biochemical, AlphaScreen, human. F-box/WD repeat-containing protein 7 (Homo sapiens), Q969H0. hit rate 0.13% among 650,000. normalized activity (activation), % at 26.1 µM. AlphaScreen FBW7–phospho-cyclin E peptide binding, activator screen; in the data active means normalized activity above about 1.9%;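 further: purified mutant Fbw7 with reduced substrate affinity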
MITF inh = MITF inhibitors, primary screen, biochemical, AlphaScreen, human | Microphthalmia-associated transcription factor (Homo sapiens), O75030 | AlphaScreen MITF homodimerization, bead proximity signal | inhibition, % at 2.6 µM | hit rate 0.91% among 650,000; in the data active means inhibition above about 50%;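 further: 0% = vehicle wells with protein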
Target sequence (O75030 whole entry, looked up): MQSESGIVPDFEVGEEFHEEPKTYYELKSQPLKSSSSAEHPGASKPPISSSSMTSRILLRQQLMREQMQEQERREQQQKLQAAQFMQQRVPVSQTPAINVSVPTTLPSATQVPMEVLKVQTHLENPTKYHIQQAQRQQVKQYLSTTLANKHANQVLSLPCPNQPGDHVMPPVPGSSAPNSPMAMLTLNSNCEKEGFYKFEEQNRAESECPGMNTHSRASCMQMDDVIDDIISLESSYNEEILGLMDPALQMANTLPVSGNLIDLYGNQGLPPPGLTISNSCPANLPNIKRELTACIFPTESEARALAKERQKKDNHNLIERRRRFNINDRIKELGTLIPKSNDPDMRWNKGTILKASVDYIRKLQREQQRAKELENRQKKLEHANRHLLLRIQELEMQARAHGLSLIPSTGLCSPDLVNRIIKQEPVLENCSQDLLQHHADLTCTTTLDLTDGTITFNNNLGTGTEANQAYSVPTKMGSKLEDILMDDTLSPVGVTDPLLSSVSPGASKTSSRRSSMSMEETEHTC
TEAD-YAP block = TEAD-YAP interaction inhibition, primary screen, TEAD-YAP interaction inhibitor project, luminescence, HEK-TIYL cells | inhibition, % at 9.12 µM | hit rate 1.4% among 640,000 | TEAD-Gal4/YAP UAS-luciferase luminescence; in the data active means inhibition above about 32%;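 further: 0% = median of test compound wells and 100% = reference inhibitor wells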
* hit, by the source's call.

SMILES	GPR151 ag	FBW7 act	MITF inh	TEAD-YAP block
CC(C)S(=O)(=O)C1=NSC2=NC(=O)/C(=C\c3ccc([N+](=O)[O-])o3)C(=N)N21	-2	0	53*	5
c1cc(-c2cncc(N3CCOCC3)c2)nc(Nc2ccc(-c3cnn(CCN4CCOCC4)c3)cc2)n1	-1	1	17	96*
CCN(CC)S(=O)(=O)c1ccc(Cl)c(C(=O)Oc2cccc(NC(=O)c3ccccc3Cl)c2)c1	-1	0	-4	12
COc1ccc2ccccc2c1/C=C1/N=C(c2ccc(C)c([N+](=O)[O-])c2)OC1=O	1	0	3	-6
Cc1nccn1CC(O)COc1cccc2ccccc12 (stereo not given)	0	0	2	11
Fc1ccc(C2=CC(c3ccc(Br)cc3)n3nnnc3N2)cc1 (stereo not given)	0	0	10	2
O=C(Nc1noc2ncccc12)c1ccccc1Cl	-4	-1	-6	94*
Cn1cc(-c2ccc3cnc(Nc4ccc(C(=O)N5CCOCC5)cc4)nc3c2)cn1	-2	0	28	71*
FC(F)(F)c1ccc(Cn2cnc3c(NCc4ccccc4)nc(-c4ccc(N5CCOCC5)nc4)nc32)cc1	1	0	7	11
COc1ccc(C(=O)CSc2nc(O)cc(=O)[nH]2)cc1OC	2	-1	6	-9
CCCCNC(=O)CSc1nc2ccccc2c2nc(-c3cccc([N+](=O)[O-])c3)nn12	1	0	1	-4
Cc1cc(C)n(-c2ncc(-c3ccc([N+](=O)[O-])cc3)cn2)n1	-1	0	-4	59*
COc1ccc2cc3c(N)[nH]nc3nc2c1	0	0	1	80*
CCCCC1(CC(=O)Nc2ccc(F)cc2)C(=O)N(c2ccccc2)N(c2ccccc2)C1=O	-1	1.9*	-10	3
O=c1[nH]c2nonc2nc1Nc1ccccc1F	-2	0	6	73*
COc1cc(CN2CCC(C(=O)N3CCCC(C)C3)CC2)ccc1O (stereo not given)	2	0	24	5
COc1ccc(Cl)cc1N1C(=O)C2CCCN2C1c1ccccc1 (stereo not given)	1	1	6	2
COc1ccc(C(=O)N/N=C/c2cc(OC)ccc2O)cc1	1	0	26	-2
COc1ccc([N+](=O)[O-])cc1NC(=O)CSCCc1ccccn1	1	0	-19	-6
COc1ccc(S(=O)(=O)N2c3ccc(Br)cc3C(C)=CC2(C)C)cc1	0	0	6	55*
COc1ccc2c(-c3ccccc3)cc(NCCCN(C)C)nc2c1	-1	0	68*	-13
O=C(Nc1ccc(Br)cc1)c1ccc(F)c(S(=O)(=O)N2CCCc3ccccc32)c1	-1	0	-6	46*
COc1cccc(NC(=O)CSc2cn(CC(=O)N3CCOCC3)c3ccccc23)c1	0	1	0	2
O=C(Nc1ccc(Cl)c(C(F)(F)F)c1)c1ccc(NC(=O)C2CCCO2)cc1 (stereo not given)	1	0	13	34*
Cc1ccc(C(=O)Nc2nc3ccc4sc(C)nc4c3s2)cc1	-2	0	10	-19
SMILES	GPR151 ag	FBW7 act	MITF inh	TEAD-YAP block
O=C(Nc1cccc(NC(=O)c2ccccc2F)c1)c1ccccc1F	1	0	13	-8
CCOc1ccc(N(C(C)C(=O)Nc2ccccc2C(=O)OC)S(C)(=O)=O)cc1 (stereo not given)	-1	0	-10	35*
C=CCn1c(SCC(=O)Nc2ccc(F)cc2F)nnc1-c1ccccc1O	0	0	-7	48*
COc1ccc(C2SCCN2S(=O)(=O)c2ccc(NC(C)=O)cc2)cc1 (stereo not given)	3	1	13	14
O=[N+]([O-])c1ccc(S(=O)(=O)Nc2cccc3cc4ccccc4nc23)cc1	-1	0	24	80*
CCN1C(=O)c2cccc3c(N4CCCC4)ccc(c23)C1=O	-1	2.1*	-8	-5
O=C(CN1CCN(Cc2ccccc2Cl)CC1)N/N=C\c1c(O)ccc2ccccc12	2	0	24	74*
O=C(NCc1cccnc1)/C(=C/c1ccc(-c2ccc(Cl)cc2)o1)S(=O)(=O)c1ccccc1	-1	0	12	56*
CCCOc1ccc(C2=[N+]([O-])C3(CCCCC3=O)N(O)C2(C)C)cc1 (stereo not given)	1	0	-2	55*
CC(=O)N[C@H]1[C@H](Oc2ccc(Cl)cc2Cl)O[C@H](CO)[C@@H](O)[C@@H]1O	1	0	-5	-2
O=C(CO)N/N=C/c1c(O)ccc2ccccc12	-1	-1	29	11
CC(=O)Nc1cccc(-c2cnc3c(NCCc4cccnc4)nccn23)c1	-2	0	13	65*
CSc1ccc(NC(=O)Nc2cccn(Cc3ccc(C)cc3)c2=O)cc1	0	0	-4	33*
COc1ccc(-c2ccc(=O)n(C[C@H](C)NC(=O)C3CCC3)n2)cc1	1	0	4	4
CC(C)COc1ccc(C2Nc3ccccc3C(=O)N2c2ccc(Br)cc2)cc1 (stereo not given)	1	0	2	-34
CC[n+]1c(/C=C2\Sc3cc(NC(C)=O)ccc3N2C)ccc2ccccc21	0	0	13	10
CN1CCN(c2nc(-c3ccc(C(C)(C)C)cc3)nc3ccccc23)CC1	-2	-1	9	82*
O=C1/C(=C/c2cccnc2)CCC/C1=C\c1cccnc1	0	0	-17	87*
O=C(NCCCN1CCCC1=O)c1cc(COc2ccc3ncccc3c2)on1	1	0	-10	37*
Cc1ccc2sc(-c3ccc(NC(=O)/C=C\C(=O)O)cc3)nc2c1	-6	0	5	90*
CCn1c(-c2ccc(Cl)cc2)csc1=Nc1ccc(NC(C)=O)cc1	0	0	22	80*
COC(=O)CSC1=C(C#N)C(c2ccccc2C)CC(=O)N1 (stereo not given)	-1	0	-9	7
O=C(NCCc1ccc(O)cc1)c1cnc(-c2ccccc2)s1	1	0	15	-18
NS(=O)(=O)c1ccc(S(=O)(=O)Nc2ccc(Br)cc2)cc1	0	0	11	-6
Cc1cc(NC(=O)CSc2nc3ccccc3c3nc(CCN4CCCCC4)nn23)n[nH]1	-1	1	15	58*
SMILES	GPR151 ag	FBW7 act	MITF inh	TEAD-YAP block
CCCCn1nnnc1SCC(=O)Nc1cccc(C)c1	0	0	21	-7
NC(=O)C1CCCN(Cc2cccc(F)c2)C1 (stereo not given)	0	1	24	7
CCNC(=O)CC1SC(=Nc2ccc(OC)cc2)N(C)C1=O (stereo not given)	-2	0	-8	-10
CCOc1ccc(NC(=O)c2cc([N+](=O)[O-])ccc2N2CCOCC2)cc1	3	0	-5	6
COc1cc(-c2cn[nH]c2)cc2c(=O)[nH]c([C@@H](N)Cc3cccc(F)c3)nc12	0	-1	-3	68*
Nc1ccc2oc(-c3ccccc3Cl)nc2c1	-8	0	10	42*
